Unmarked numbers belong to inactive results. Inconclusive results are not listed. Calls of active or inactive are those of the source. Unless noted, the call rests on the fitted dose curve; in most records, active means well fitted curve in the direction sought with a large enough effect; inconclusive means small, poorly fitted or top-dose-only effect, or another doubt; inactive means no such curve, though single readings can be large; an effect the other way counts as inactive or inconclusive.

Test [1] in a line: Identifying Small Molecule Inhibitors of Pancreatic Cancer Stem Cells (SN12C, Adherent) (AID 1259358).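 Further: cell survival measured after 48 h of compound exposure.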 An outline of the steps: (§1)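 Cytotoxicity read by CellTiter-Glo luminescence after 48 h compound exposure at 37C; percent activity scaled between DMSO-treated cells and cell-free wells. Spheroid formats used cells pre-formed 14 days in stem cell media on hydrogel.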
A short description of test [2]: Identifying Small Molecule Inhibitors of Pancreatic Cancer Stem Cells (Panc1, Spheroid) (AID 1259359).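 Further: compound exposure lasted 48 h before reading.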 A digest of the protocol:
(§2)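 Spheroids grown 14 days in stem cell media on hydrogel-coated nonadherent plates; 2D lines seeded directly. Compounds added after 4 h attachment, 48 h at 37C, 5% CO2; CellTiter-Glo luminescence normalized to DMSO (no inhibition) and no-cell wells (full inhibition).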

Test [3] in a line: Identifying Small Molecule Inhibitors of Pancreatic Cancer Stem Cells (SN12C, Spheroid) (AID 1259360).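 Further: 100% = DMSO-treated cells and 0% = wells without cells.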 The settings on record: Potency: SN12C spheroid viability. A digest of the protocol:
as §2

A short description of test [4]: Identifying Small Molecule Inhibitors of Pancreatic Cancer Stem Cells (A278, Adherent) (AID 1259361). Further: nearly all actives have a fitted effect of over 35% in size. An outline of the steps:
as §1

Test [5] is described as follows: Identifying Small Molecule Inhibitors of Pancreatic Cancer Stem Cells (Panc1, Adherent) (AID 1259362).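 Further: compound exposure lasted 48 h before the viability read; plate controls were DMSO-treated cells for no effect and cell-free media wells for full effect.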 The settings on record: Potency: viability. A digest of the protocol:
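Adherent (2D) versus sphere (3D) formats; spheres generated 14 d in SCM beforehand. Compound transferred by pin tool after 4 h, 48 h incubation, CellTiter-Glo endpoint.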

A short description of test [6]: P-glycoprotein substrates identified in KB-8-5-11 adenocarcinoma cell line, qHTS therapeutic library screen (AID 1346987). Further: series mostly up to about 44 µM; on the % scale 0 is the no-effect control and ±100 the full control effect; nearly all actives have a fitted effect of over 65% in size. An outline of the steps:
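In this qHTS, P-gp-rich KB-8-5-11 cells received library compounds across a concentration range. Viability was quantified by luminescence after 72 h at 37 degree C.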
For orientation: Quantitative high-throughput screening tests each substance at several concentrations.

For test [7], the target named is T1, Tyrosine-protein phosphatase non-receptor type substrate 1 (Homo sapiens) + Leukocyte surface antigen CD47 (Homo sapiens) (UniProt P78324+Q08722). Description: CD47-SIRPalpha protein protein interaction - LANCE assay qHTS validation (AID 1347057; active means well fitted curve in the direction sought with a large enough effect in the signal ratio, with a control signal flat, not every such curve was filed as active; the % refers to the signal ratio; further: series mostly up to about 38 µM; 0% is about no effect). An outline of the steps: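 Inhibition of soluble CD47/SIRPalpha ectodomain association by titrated compounds, measured as 665/615 nm time-resolved FRET ratio after sequential 30 min room-temperature incubations.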
T1 sequence (P78324 whole entry, looked up, the tested form may be a part): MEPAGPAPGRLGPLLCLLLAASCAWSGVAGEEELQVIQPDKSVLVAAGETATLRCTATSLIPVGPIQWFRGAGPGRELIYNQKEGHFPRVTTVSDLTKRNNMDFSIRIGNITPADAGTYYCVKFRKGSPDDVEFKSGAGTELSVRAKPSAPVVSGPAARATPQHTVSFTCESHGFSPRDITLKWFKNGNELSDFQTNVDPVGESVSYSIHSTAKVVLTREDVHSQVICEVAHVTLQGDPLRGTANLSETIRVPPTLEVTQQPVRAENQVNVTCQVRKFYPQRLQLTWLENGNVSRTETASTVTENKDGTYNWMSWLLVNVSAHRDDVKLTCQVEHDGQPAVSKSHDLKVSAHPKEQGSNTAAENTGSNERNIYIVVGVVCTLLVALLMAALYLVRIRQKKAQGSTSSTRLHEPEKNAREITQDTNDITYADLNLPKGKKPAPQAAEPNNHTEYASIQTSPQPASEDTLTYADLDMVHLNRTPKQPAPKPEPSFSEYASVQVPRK
T1 sequence (Q08722 whole entry, looked up, the tested form may be a part): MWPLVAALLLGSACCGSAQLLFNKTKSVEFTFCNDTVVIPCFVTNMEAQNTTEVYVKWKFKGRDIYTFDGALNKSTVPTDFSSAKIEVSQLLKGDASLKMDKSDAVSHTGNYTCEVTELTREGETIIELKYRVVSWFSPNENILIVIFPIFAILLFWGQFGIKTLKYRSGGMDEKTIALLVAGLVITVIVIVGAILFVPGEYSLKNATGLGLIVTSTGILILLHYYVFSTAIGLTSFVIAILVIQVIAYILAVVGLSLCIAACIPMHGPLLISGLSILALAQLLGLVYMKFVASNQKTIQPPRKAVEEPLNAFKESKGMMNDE
Background: In TR-FRET formats the signal depends on donor and acceptor labels being close together.

Test [8] deals with T1, Tyrosine-protein phosphatase non-receptor type substrate 1 (Homo sapiens) + Leukocyte surface antigen CD47 (Homo sapiens). Description: CD47-SIRPalpha protein protein interaction - HTRF assay qHTS validation (AID 1347058; active means well fitted curve in the direction sought with a large enough effect in the signal ratio, not every such curve was filed as active; the % refers to the signal ratio; further: series mostly up to about 38 µM; 0% is about no effect). An outline of the steps: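 Soluble extracellular domains (6His-CD47, Avi-tag-biotinylated SIRPalpha) in PBS pH 7.4 with 0.05% IGEPAL CA-630. Compounds were preincubated 30 min at RT with CD47 and anti-His-Eu, then SIRPalpha and SAV-XL665 were added. TR-FRET 665/615 ratio.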

Test [9] has the same target. Description: CD47-SIRPalpha protein protein interaction - Alpha assay qHTS validation (AID 1347059).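 Further: bead proximity luminescence from CD47 binding SIRPalpha after compound preincubation with SIRPalpha; on the % scale 0 is the no-effect control and ±100 the full control effect.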 A digest of the protocol: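 AlphaScreen signal between CD47-His (12.5 nM) and biotin-SIRPalpha (25 nM) soluble extracellular domains, bead-captured via Ni-NTA and streptavidin. Compounds, in 7-point titrations, met SIRPalpha 30 min before CD47; PBS pH 7.4 with 0.05% IGEPAL.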

Test [10] can be described thus: qHTS for Inhibitors of the Functional Ribonucleoprotein Complex (vRNP) of Lassa (LASV) Arenavirus: LASV Primary Screen - GLuc reporter signal (AID 1347082; calls by dose curve; tested in HEK293 reporter line; further: series mostly up to about 57 µM; on the % scale 0 is the no-effect control and ±100 the full control effect; nearly all actives have a fitted effect of over 60% in size).
Test [11] is described as follows: qHTS for Inhibitors of the Functional Ribonucleoprotein Complex (vRNP) of Lassa (LASV) Arenavirus: Viability assay - alamar blue signal for LASV Primary Screen (AID 1347083; calls by dose curve; tested in HEK293 reporter line; further: series mostly up to about 57 µM; on the % scale 0 is the no-effect control and ±100 the full control effect; nearly all actives have a fitted effect of over 80% in size).
Test [12] in a line: qHTS for Inhibitors of the Functional Ribonucleoprotein Complex (vRNP) of Lymphocytic Choriomeningitis Arenaviruses (LCMV): Viability assay - alamar blue signal for LCMV Primary Screen (AID 1347085; calls by dose curve; tested in HEK293 reporter line; further: series mostly up to about 57 µM; on the % scale 0 is the no-effect control and ±100 the full control effect; nearly all actives have a fitted effect of over 80% in size).
Test [13] deals with Nucleoprotein (Lymphocytic choriomeningitis virus (strain Armstrong)) (UniProt P09992). Description: qHTS for Inhibitors of the Functional Ribonucleoprotein Complex (vRNP) of Lymphocytic Choriomeningitis Arenaviruses (LCMV): LCMV Primary Screen - GLuc reporter signal (AID 1347086; calls by dose curve; further: series mostly up to about 57 µM; on the % scale 0 is the no-effect control and ±100 the full control effect; nearly all actives have a fitted effect of over 70% in size).
Chain of Nucleoprotein (Lymphocytic choriomeningitis virus (strain Armstrong)) (P09992 whole entry, looked up): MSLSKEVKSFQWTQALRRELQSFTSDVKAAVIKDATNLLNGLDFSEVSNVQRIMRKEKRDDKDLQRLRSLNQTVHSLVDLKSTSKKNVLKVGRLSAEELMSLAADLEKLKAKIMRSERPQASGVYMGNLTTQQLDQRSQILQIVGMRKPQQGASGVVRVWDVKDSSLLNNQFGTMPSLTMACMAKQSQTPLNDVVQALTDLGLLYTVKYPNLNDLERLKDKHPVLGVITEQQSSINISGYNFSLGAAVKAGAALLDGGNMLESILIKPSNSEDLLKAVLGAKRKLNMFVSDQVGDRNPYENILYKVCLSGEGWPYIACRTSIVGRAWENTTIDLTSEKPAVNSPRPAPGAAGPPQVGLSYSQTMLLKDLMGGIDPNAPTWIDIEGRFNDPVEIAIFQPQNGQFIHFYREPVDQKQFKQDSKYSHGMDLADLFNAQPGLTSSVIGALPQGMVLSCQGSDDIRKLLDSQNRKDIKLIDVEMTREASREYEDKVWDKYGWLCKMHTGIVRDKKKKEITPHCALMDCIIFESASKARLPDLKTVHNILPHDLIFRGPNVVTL
Test [14] is described as follows: qHTS of pediatric cancer cell lines to identify multiple opportunities for drug repurposing: Primary screen for TC32 cells (AID 1347089). Further: on the % scale 0 is the no-effect control and ±100 the full control effect; nearly all actives have a fitted effect of over 60% in size. An outline of the steps:
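Luminescent ATP read-out (CellTiter-Glo) of metabolically active TC32 cells after 48 h exposure. Concentration-response curves came from 11-point (MIPE, 0.78 nM–46 µM) or 8-point (NPC, 0.59 nM–46 µM) primary titrations; follow-up used 11 points.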

Test [15] can be described thus: Natriuretic polypeptide receptor (hNpr1) antagonism - Pilot counterscreen GloSensor control cell line (AID 1347045; calls by dose curve; further: series mostly up to about 38 µM; on the % scale 0 is the no-effect control and ±100 the full control effect). An outline of the steps: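 HEK293 cGMP-sensor cells; 2% GloSensor reagent 2 h RT; LOPAC compounds in 1:5 titrations 30-50 min; 50 uM SNP 20 min; luminescence pre-read and post-read.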
For orientation: Counterscreens check selectivity or assay interference.

Test [16] addresses Atrial natriuretic peptide receptor 2 (Homo sapiens) (UniProt P20594). The test is described as follows: Natriuretic polypeptide receptor (hNpr2) antagonism - Pilot subtype selectivity assay (AID 1347050; calls by dose curve; further: on the % scale 0 is the no-effect control and ±100 the full control effect). A digest of the protocol: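 Antagonist mode: compounds (LOPAC1280, seven 1:5 dilutions) added 30 min before 1 nM hNppC stimulation of hNpr2-HEK293 cGMP-sensor cells; luminescence read before and 20 min after agonist at ambient temperature.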

Test [17] in a line: NS1 protein of Zika virus - qHTS assay to identify small molecule inhibitors in human HEK 293 cells (AID 1347053).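 Further: series mostly up to about 46 µM; plate controls were infected untreated cells for no effect and uninfected cells for full effect; nearly all actives have a fitted effect of over 55% in size.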 An outline of the steps: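 Read-out is a two-antibody TR-FRET for ZIKV NS1, normalized between uninfected cells and infected cells. Compound added 1 h before MR766 infection at MOI 0.5; human HEK 293 cells incubated 24 h, 37 C.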
Test [18] has as its target Parathyroid hormone/parathyroid hormone-related peptide receptor (Homo sapiens) (UniProt Q03431). The test is described as follows: qHTS for PTHR1 Agonists: Optimization Screen against the NCGC LOPAC library (AID 1347079).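 Further: GloSensor cAMP luminescence in HEK-293 GP2 cells expressing human PTHR1 with IBMX; 0% is about no effect.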 A digest of the protocol:
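Signal increase flags agonism. GP2 cells, derived from HEK-293, express human PTHR1 and a GloSensor cAMP construct.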

Test [19] in a line: qHTS of pediatric cancer cell lines to identify multiple opportunities for drug repurposing: Primary screen for DAOY cells (AID 1347090). Further: nearly all actives have a fitted effect of over 55% in size. Further: potency means the concentration at half of the fitted maximal effect.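 On activity change, negative = cytotoxic: series mostly up to about 46 µM; plate controls were DMSO for no effect and bortezomib for full effect.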 An outline of the steps: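 Cell viability, CellTiter-Glo luminescence; 500-1,000 cells/well, 8- or 11-point titration, 48 h compound exposure at 37 degrees C, 5% CO2. Controls: DMSO neutral, bortezomib 2.3 µM final as positive.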

Chain of Atrial natriuretic peptide receptor 2 (Homo sapiens) (P20594 whole entry, looked up): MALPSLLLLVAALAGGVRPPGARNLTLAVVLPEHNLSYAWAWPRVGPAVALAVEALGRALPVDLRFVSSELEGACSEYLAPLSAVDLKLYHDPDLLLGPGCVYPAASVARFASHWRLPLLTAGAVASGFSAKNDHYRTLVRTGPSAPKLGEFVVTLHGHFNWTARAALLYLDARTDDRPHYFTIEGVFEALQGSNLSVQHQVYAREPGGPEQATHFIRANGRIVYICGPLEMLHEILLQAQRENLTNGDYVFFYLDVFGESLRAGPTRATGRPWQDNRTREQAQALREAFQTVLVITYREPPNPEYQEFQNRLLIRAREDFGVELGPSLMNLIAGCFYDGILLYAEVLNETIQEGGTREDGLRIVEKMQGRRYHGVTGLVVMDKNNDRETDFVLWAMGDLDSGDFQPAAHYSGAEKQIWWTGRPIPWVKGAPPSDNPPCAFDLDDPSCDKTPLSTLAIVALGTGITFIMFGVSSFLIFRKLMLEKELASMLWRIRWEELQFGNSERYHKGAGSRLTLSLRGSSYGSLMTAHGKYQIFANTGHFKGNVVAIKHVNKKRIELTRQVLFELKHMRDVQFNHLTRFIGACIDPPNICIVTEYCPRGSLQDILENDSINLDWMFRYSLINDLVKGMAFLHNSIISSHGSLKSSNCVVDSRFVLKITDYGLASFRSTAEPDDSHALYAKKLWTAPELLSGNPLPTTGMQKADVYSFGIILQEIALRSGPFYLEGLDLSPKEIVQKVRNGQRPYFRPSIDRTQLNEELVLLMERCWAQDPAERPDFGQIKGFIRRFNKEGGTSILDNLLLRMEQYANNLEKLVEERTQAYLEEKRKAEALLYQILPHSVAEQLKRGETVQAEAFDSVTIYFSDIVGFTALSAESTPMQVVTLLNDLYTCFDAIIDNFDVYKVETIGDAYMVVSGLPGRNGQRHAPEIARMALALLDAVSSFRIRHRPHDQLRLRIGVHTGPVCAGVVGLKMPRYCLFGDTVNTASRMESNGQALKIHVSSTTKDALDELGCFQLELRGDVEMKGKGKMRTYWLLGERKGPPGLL
Chain of Parathyroid hormone/parathyroid hormone-related peptide receptor (Homo sapiens) (Q03431 whole entry, looked up): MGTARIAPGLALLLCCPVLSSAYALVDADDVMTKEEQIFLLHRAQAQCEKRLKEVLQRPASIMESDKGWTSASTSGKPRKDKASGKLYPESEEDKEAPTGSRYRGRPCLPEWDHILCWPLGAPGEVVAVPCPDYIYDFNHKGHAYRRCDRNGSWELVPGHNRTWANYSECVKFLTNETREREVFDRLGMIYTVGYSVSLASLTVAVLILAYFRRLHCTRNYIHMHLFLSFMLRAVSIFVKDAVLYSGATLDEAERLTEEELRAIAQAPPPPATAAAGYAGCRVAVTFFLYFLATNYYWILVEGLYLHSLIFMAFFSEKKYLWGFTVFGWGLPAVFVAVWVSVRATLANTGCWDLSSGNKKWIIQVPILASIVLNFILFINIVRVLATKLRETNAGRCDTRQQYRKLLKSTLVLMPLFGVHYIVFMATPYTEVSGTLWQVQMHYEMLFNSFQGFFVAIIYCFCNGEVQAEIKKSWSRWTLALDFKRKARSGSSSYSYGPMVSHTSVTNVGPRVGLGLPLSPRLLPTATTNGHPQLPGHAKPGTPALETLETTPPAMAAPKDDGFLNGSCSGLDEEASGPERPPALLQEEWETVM

As for `Cn1c(CCCC(=O)O)nc2cc(N(CCCl)CCCl)ccc21`, the Potency result in [1], in test [3], in test [5], in [6], in test [10] and in test [11] was “inactive” each time. Also, the Potency entry in [12], in test [13] and in [14] was “inactive” each time. In addition, the compound was classed as inactive in [2], in test [7], in [8] and in test [9]. Moreover, in [4], the IC50 (viability decrease) result was “inactive”.

`CC(C)=CCOc1c2occc2cc2ccc(=O)oc12`: the Potency result in test [6], in [15], in [16], in test [17], in test [10] and in test [11] was “inactive” in each case. Further, the Potency result in test [12], in test [13], in test [14] and in test [19] was “inactive” each time. In addition, the outcome in [7], in test [9] and in [18] was inactive.

For `Cc1ncc(CNC(=O)N(CCCl)N=O)c(N)n1`, the Potency entry in test [6], in test [15], in [16], in [17], in [10] and in [11] was “inactive” throughout. Also, the Potency entry in test [12], in [13] and in [19] was “inactive” throughout. For the same compound, the outcome in test [7], in [8], in [9] and in [18] was inactive.

`NCC(CC(=O)O)c1ccc(Cl)cc1` (stereo not given): the Potency result in [6], in test [15], in [16], in test [17], in [10] and in test [11] was “inactive” throughout. In addition, the Potency result in [12] and in test [13] was “inactive” in each case. Also, the result in test [7], in test [8], in test [9] and in test [18] was inactive. In addition, the activity change, negative = cytotoxic in test [14] was 1.72% [at 0.594 µM].

`NCC1(CC(=O)O)CCCCC1`: the Potency entry in [6], in [15], in [16], in test [17], in [10] and in test [11] was “inactive” each time. The Potency result in test [12], in test [13] and in test [14] was “inactive” throughout. Besides, the result in test [7], in test [8], in [9] and in test [18] was inactive.

Consider `CCCN1CCC[C@@H]2Cc3nc(N)ncc3C[C@H]21`, for which the Potency result in [6], in test [15], in test [16], in test [17], in [10] and in test [11] was “inactive” throughout. Besides, the Potency entry in test [12], in test [13] and in [14] was “inactive” each time. Also, the outcome in [7], in test [8], in test [9] and in [18] was inactive.

In the case of `CNC(=O)c1ccc(N2C(=S)N(c3ccc(C#N)c(C(F)(F)F)c3)C(=O)C23CCC3)cc1F`, the IC50 (viability decrease) in test [4] is 23.5 µM (active). In addition, the Potency entry in [6], in [17], in test [10], in [11], in [12] and in test [14] was “inactive” each time. Further, the Potency in test [19] was 3.72 µM (active).

In the case of `COc1ccccc1N1CCNCC1`, the Potency entry in test [6], in test [15], in test [16], in test [17], in test [10] and in [11] was “inactive” throughout. In addition, the Potency entry in test [12], in test [13], in test [14] and in test [19] was “inactive” throughout. Moreover, the result in test [7], in test [8], in test [9] and in test [18] was inactive.

In the case of `COC1(CS(=O)c2ccccc2)CCN(CCc2c[nH]c3ccc(F)cc23)CC1` (stereo not given), in [4], the IC50 (viability decrease) entry is “inactive”. The Potency entry in test [5], in test [6], in test [17], in [10], in test [11] and in test [12] was “inactive” throughout. Further, the Potency result in test [13] and in test [14] was “inactive” throughout.

The values are drawn from PubChem BioAssay (NCATS).
